Shown are actives, neighbours in structure and some others; about 6.2% of the full set was active somewhere.
HT1080NT lethal: qHTS for induction of synthetic lethality in tumor cells producing 2HG: qHTS for the HT-1080-NT fibrosarcoma cell line | HT-1080-NT fibrosarcoma viability, CellTiter-Glo ATP luminescence, 48 h | Potency, µM (series often up to 46.1 µM), most hits filed as cytotoxic | actives 1.6% (n = 360,000) | AID 686970, 2013;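 note: NT is the 2HG producing partner of a matched IDH1 knockdown line; nearly all actives have a fitted effect of over 55% in size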
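Luminescent CellTiter-Glo readout after 48 hours of compound exposure at 37 degrees C defined viability of HT-1080-NT cells. Activity was normalized to DMSO wells and cell-free media wells; concentration-response curves were fitted and assigned curve classes.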
KB-V1 cytotox: qHTS assay for MDR1-selective chemotherapeutics: Primary screen using the drug-selected MDR subline cells KB-V1. actives 3.4% (n = 400,000). Potency, µM (series often up to 46.1 µM), actives largely listed as cytotoxic. KB-V1 MDR cells viability, CellTiter-Glo, 72 h; note: nearly all actives have a fitted effect of over 60% in size
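KB-V1 cells (P-gp-expressing MDR subline of KB-3-1) in phenol-red-free DMEM with 10% FBS were exposed to library compounds over a concentration series for 72 h at 37 degrees C. Viability read by CellTiter-Glo luminescence; concentration-effect curves fitted after normalization.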
KB-3-1 cytotox: qHTS assay for MDR1-selective chemotherapeutics: Primary screen using the parental adenocarcinoma cell KB-3-1; AID 1347075, 2019; actives 1.4% (n = 400,000); KB-3-1 viability, CellTiter-Glo ATP luminescence, 72 h; Potency, µM (series often up to 46.1 µM), actives largely listed as cytotoxic; note: nearly all actives have a fitted effect of over 60% in size
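Cytotoxicity in the drug-sensitive parental line KB-3-1 was scored as loss of CellTiter-Glo luminescence following 72 h incubation with compound. Values come from curve fitting of normalized concentration-response data.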
HT1080 IDH1KD tx: qHTS for induction of synthetic lethality in tumor cells producing 2HG: qHTS for the HT-1080-IDH1KD cell line; HT-1080 IDH1 knockdown viability, ATP luminescence, 48 h; Potency, µM (doses to about 46.1 µM), most hits filed as cytotoxic; actives 2% (n = 360,000); AID 686971, 2013
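HT-1080-IDH1KD cells (IDH1 knocked down), 750/well in RPMI with 5% FBS, treated with compound 48 h at 37 degrees C. Viability by CellTiter-Glo luminescence, normalised to DMSO and no-cell wells; concentration-response curves classed.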
ATXN2 expr inh: Primary qHTS for Inhibitors of ATXN expression; actives 0.72% (n = 360,000); Potency, µM (doses to about 57 µM), hits mostly inhibitors; HEK-293 ATXN2-luciferase reporter, luminescence, 24 h; AID 1745845, 2022; note: nearly all actives have a fitted effect of over 55% in size
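ATXN2-luciferase reporter cells (luciferase flanked by upstream and downstream ATXN2 gene portions) were treated 24 h at 37 °C with compounds at up to 57 uM. SteadyGlo luminescence gave expression; GF-AFC fluorescence gave viability.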
ATXN viability: Viability Counterscreen for Primary qHTS for Inhibitors of ATXN expression. S2 cells (HEK-293 line with an ATXN2-luciferase reporter) viability, CellTiter-Fluor protease fluorescence, 24 h. Potency, µM (titrated, usually from 56.7 µM), usual class: cytotoxic. actives 0.49% (n = 400,000). AID 651635, 2014; note: nearly all actives have a fitted effect of over 40% in size
Hits are given with their value; – = inactive; ? = inconclusive; · = no result shown. Calls come from the whole dose curve; as a rule, active = well fitted curve in the direction sought with a large enough effect; inconclusive = small, poorly fitted or top-dose-only effect, or another doubt; inactive = no such curve, though single readings can be large; an effect the other way counts as inactive or inconclusive.

SMILES	HT1080NT lethal	KB-V1 cytotox	KB-3-1 cytotox	HT1080 IDH1KD tx	ATXN2 expr inh	ATXN viability
COc1ccc(CN2C(=O)c3cccnc3C2Nc2ccc(OC)c(Cl)c2)cc1 (centres undefined)	–	15µM	–	–	–	–
O=C(CN1C(=O)C(=O)N(Cc2ccccc2)C1=O)Nc1cc(Cl)cc(Cl)c1	23µM	?	23µM	?	–	–
O=[N+]([O-])c1ccc(Sc2cccc3cccnc23)cc1	–	?	–	–	–	–
NC(=O)c1c(OCc2c(F)cc(Br)cc2F)nsc1NC(=O)NCCCCN1CCCC1	·	·	·	·	30.6µM	·
CCN(CC(=O)Nc1ccccc1C(F)(F)F)C(=O)c1oc2c(Cl)cccc2c1C	–	18µM	–	–	–	–
CN(C)c1ccc(NC(=O)CSc2nc3ccccc3c(=O)n2C2CCCCC2)cc1	–	–	–	–	–	–
COc1cccc(NC(=O)c2nc(S(C)(=O)=O)ncc2Cl)c1	5.17µM	–	–	8.2µM	?	?
O=C1NC[C@H](c2ccccc2)OC(=O)[C@H](Cc2ccc(F)cc2)C/C=C\C[C@H]1CC(=O)N(CCO)Cc1ccccc1	?	?	?	?	31.6µM	?
C/C1=C\CCC2C(/C=C(\C)CC1)OC(=O)C2CN1CCCCC1 (centres undefined)	?	?	–	21µM	–	–
CCOc1ccc(CNC(=O)c2ccc(NC(=O)N3CCCCc4ccccc43)cc2)cc1OC	·	–	–	·	–	–
O=[N+]([O-])c1ccc(Sc2cccc[n+]2[O-])c2nonc12	0.15µM	?	?	0.58µM	5.3µM	·
C=C1CC2C(CCC3(C)C2CCC3(O)C(C)=O)C2(C)CCC(=O)C=C12 (centres undefined)	?	20.6µM	20.6µM	–	–	?
Cc1ccc(C)c(NC(=O)CN(Cc2ccccc2)S(=O)(=O)c2ccc3nc(C)sc3c2)c1	·	–	–	·	–	–
COc1ccc(NC(=O)c2ccc([N+](=O)[O-])o2)cc1	–	?	8.2µM	?	–	–
CCCN(CC(=O)Nc1ccccc1OC)C(=O)c1ccc2[nH]c3c(c2c1)CC(C)CC3 (centres undefined)	–	16.4µM	?	–	?	?
Cc1ccc(-n2ncc3c(N4CCCCC4)ncnc32)cc1Cl	·	?	–	·	–	–
COCCCNC(=O)c1sc2nc(C)c(C(=O)Nc3ccc(Cl)cc3)c(-c3ccc(Br)cc3)c2c1N	·	?	–	·	–	–
O=C(Nc1cccc(Cl)c1)OCCOC(=O)Nc1cccc(Cl)c1	?	–	–	23µM	?	–
Nc1c(C(=O)NCc2ccco2)nnn1Cc1ccccc1	–	–	–	–	–	–
CCc1cccc2c(-c3ccccc3)nc(SCC(=O)Nc3ccc(OC)cc3)nc12	·	–	–	·	–	–
COc1ccc(N(Cc2cccs2)C(=O)c2ccccc2C)cc1	·	?	–	·	·	·
CO[C@H]1[C@H](NC(=O)c2ccsc2)c2ccccc2C12CCN(Cc1c(O)ccc3ccccc13)CC2	·	·	·	·	·	–
O=C(c1[nH]ncc1-c1ccccc1)C1CO1 (centres undefined)	?	–	–	?	–	–
CCOc1cc(/C=C\[N+](=O)[O-])ccc1OCC(=O)N1CCOCC1	?	?	–	18µM	?	?
Cc1cccc(C)c1N(CC(=O)Nc1cc(Cl)ccc1Oc1ccccc1)S(C)(=O)=O	–	–	–	–	–	–
CCN(c1ccccc1)S(=O)(=O)c1ccc(Cl)c(NC(=O)CN(C)Cc2cccc(F)c2)c1	–	16µM	?	–	–	–
CCOC(=O)C1=C(C)NC(=O)NC1c1cccc(OC)c1OCc1ccccc1Cl (centres undefined)	–	13µM	–	?	–	–
COc1ccc(Cl)cc1NC(=O)Cn1c(=O)n(Cc2nc(C)no2)c(=O)c2ccccc21	·	–	–	·	·	·
O=C1OC(c2cccs2)=N/C1=C\c1ccc(-c2cccc(Cl)c2)o1	–	–	–	–	–	–
O=C(NCC1(N2CCOCC2)CCCC1)c1cnn(-c2nccc(-c3cccs3)n2)c1C1CC1	·	·	·	·	·	–

Bioassay records deposited in PubChem BioAssay by National Center for Advancing Translational Sciences (NCATS).
